Laboratory results from PubChem BioAssay (NCATS).
Several values for one entry are separate records, joined by “and”; a condition that tells them apart may be missing. Equal values may be shown once. Records with an inconclusive call do not appear. Some compounds were tested as several samples or in several runs, with calls that do not always agree. Activity calls are given as the source filed them. Unless noted, calls come from the whole dose curve.

What was measured:
[1] = Primary qHTS for inhibitors of SARS-S pseudo-typed particle cell entry (AID 1479145); conditions: outcome: dose series up to 57.1 µM unless noted; note: nearly all actives have a fitted effect of over 45% in size; note: potency is the fitted concentration of half-maximal effect
[2] = Primary qHTS for Huh7 cytotoxicity: counterscreen for inhibitors of MERS-S pseudotyped particle cell entry (AID 1479147); conditions: outcome: dose series up to 57.1 µM unless noted; note: potency is the fitted concentration of half-maximal effect; for activity change, negative = cytotoxicity: % is set by controls: 0 for no effect and ±100 for the full control effect
[3] = Primary qHTS for inhibitors of MERS-S pseudo-typed particle cell entry (AID 1479149); conditions: outcome: dose series up to 57.1 µM unless noted; note: nearly all actives have a fitted effect of over 60% in size; note: potency is the fitted concentration of half-maximal effect
[4] = Primary qHTS for Vero E6 cytotoxicity: counterscreen for inhibitors of SARS-S pseudo-typed particle cell entry (AID 1479150); conditions: outcome: dose series up to 57.1 µM unless noted; for activity change, negative = cytotoxicity: % is set by controls: 0 for no effect and ±100 for the full control effect
[5] = Cytotoxicity counterscreen for inhibitors of SARS-CoV-2 cell entry (AID 1645845); conditions: outcome: dose series up to 57.1 µM unless noted; note: nearly all actives have a fitted effect of over 50% in size; for activity change, negative = cytotoxicity: % is set by controls: 0 for no effect and ±100 for the full control effect
Method in brief: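 Counterscreen run in the same HEK293-ACE2 line as the pseudotyped-particle entry assay, without particles. Viability after 48 h at 37 C was read as ATP luminescence, scaled between cell-containing and cell-free wells.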

[6] = Primary qHTS to identify inhibitors of SARS-CoV-2 cell entry (AID 1645846); conditions: SARS-CoV-2 pseudovirus cell entry assay, luminescence; activity change, negative = inhibition: at 57.1 µM (top of the series) unless noted; note: nearly all actives have a fitted effect of over 45% in size; note: potency is the fitted concentration of half-maximal effect
Method in brief: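 Entry measured by luciferase signal 48 h after adding SARS-CoV-2-S pseudotyped MLV particles to HEK293-ACE2 cells preincubated 1 h with compounds. Normalisation: bald particles and spike particles.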

[7] = biological target: Glutathione peroxidase 1 (Homo sapiens) (UniProt P07203); assay: Primary qHTS Assay for Inhibitors of Recombinant Selenoprotein Glutathione Peroxidase 1 (GPX1) (AID 1845191; active = well fitted curve in the direction sought with a large enough effect; an effect the other way counts as inactive or inconclusive; note: nearly all actives have a fitted effect of over 65% in size)
Chain of Glutathione peroxidase 1 (Homo sapiens) (P07203 whole entry, looked up): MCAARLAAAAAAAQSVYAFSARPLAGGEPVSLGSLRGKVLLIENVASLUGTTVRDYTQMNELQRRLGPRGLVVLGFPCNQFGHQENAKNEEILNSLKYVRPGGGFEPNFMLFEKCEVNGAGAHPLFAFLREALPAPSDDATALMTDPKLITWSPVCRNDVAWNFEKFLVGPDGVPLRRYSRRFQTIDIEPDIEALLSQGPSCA
Method in brief: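 GR-coupled readout: NADPH consumption tracked by fluorescence, ex 340/em 450 nm, at t=0 and after 15 min at RT. Final mix 10 nM GPX1, 1 mM GSH, 0.5 mM CHP, 0.5 mM NADPH, 100 nM GR, 0.01% BSA, following 30 min enzyme–compound preincubation.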

[8] = biological target: Phospholipid hydroperoxide glutathione peroxidase GPX4 (Homo sapiens) (UniProt P36969); assay: Primary qHTS Assay for Inhibitors of Recombinant Selenoprotein Glutathione Peroxidase 4 (GPX4) (AID 1845192; active = well fitted curve in the direction sought with a large enough effect; an effect the other way counts as inactive or inconclusive; note: nearly all actives have a fitted effect of over 65% in size; for activity change, negative = inhibition: % is set by controls: 0 for no effect and ±100 for the full control effect)
Chain of Phospholipid hydroperoxide glutathione peroxidase GPX4 (Homo sapiens) (P36969 whole entry, looked up): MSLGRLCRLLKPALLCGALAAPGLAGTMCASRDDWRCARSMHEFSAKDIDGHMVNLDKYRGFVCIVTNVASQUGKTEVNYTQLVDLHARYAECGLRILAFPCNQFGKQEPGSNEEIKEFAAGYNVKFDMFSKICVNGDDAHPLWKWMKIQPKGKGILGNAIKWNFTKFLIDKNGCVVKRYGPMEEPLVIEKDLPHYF
Method in brief: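 Steps: GPX4 plus compound, 30 min RT; add GR/GSH/NADPH master mix; start with cumene hydroperoxide; read 340/450 nm fluorescence at 0 and 15 min. Finals were 200 nM GPX4, 1 mM GSH, 0.5 mM CHP, 0.5 mM NADPH, 100 nM GR.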

[9] = qHTS profiling for inhibitors of Plasmodium falciparum (3D7) proliferation (AID 743322; call rule not given here;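 note: infected erythrocytes exposed to compound for 72 h before lysis; 100% = DMSO vehicle wells and 0% = 0.29 µM artemisinin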); conditions: P. falciparum 3D7 proliferation; at 28.7 µM (top of the series)
Method in brief: (§1)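 Parasite DNA was quantified by SYBR Green I fluorescence (ex 485, em 535 nm) after overnight lysis in saponin/Triton buffer at room temperature. Cultures at 0.3% parasitemia and 2.5% hematocrit were first exposed to compound for 72 h at 37 C; signals were normalised to artemisinin (0.29 uM) and vehicle wells.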

[10] = qHTS profiling for inhibitors of Plasmodium falciparum (DD2) proliferation (AID 743323; call rule not given here); conditions: lower = more inhibition; at 28.7 µM (top of the series)
Method in brief: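 Parasite DNA quantified by SYBR Green fluorescence (ex 485, em 535 nm) after saponin/Triton lysis and overnight dark incubation. Cultures: 0.3% parasitemia, 2.5% hematocrit, 72 h, 37 C; data scaled between DMSO and 0.29 uM artemisinin.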

[11] = qHTS profiling for inhibitors of Plasmodium falciparum (HB3) proliferation (AID 743324; active = well fitted curve in the direction sought with a large enough effect; an effect the other way counts as inactive or inconclusive;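 note: 100% = DMSO vehicle wells and 0% = artemisinin-treated control wells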); conditions: Plasmodium falciparum HB3 blood-stage proliferation; at 28.7 µM (top of the series)
Method in brief: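 SYBR Green fluorescence (485 ex/535 em) of lysed cultures, incubated overnight at room temperature in the dark, quantifies parasite DNA. Infected erythrocytes at 0.3% parasitemia and 2.5% hematocrit were exposed 72 h; values normalized to DMSO and 0.29 uM artemisinin controls.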

[12] = KB-8-5-11 P-gp reporter qHTS against the NCATS DSHEA and TCM libraries (AID 1919977; active = well fitted curve in the direction sought with a large enough effect; an effect the other way counts as inactive or inconclusive; note: 0% is about no effect)
Method in brief: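 CellTiter-Glo luminescence measured viability after ~72 h exposure (37C, 5% CO2) of KB-8-5-11 cervical adenocarcinoma cells overexpressing P-gp. Colchicine was omitted during assay. Substances were tested as titrations.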

[13] = qHTS profiling of the MIPE4 collection as inhibitors of Plasmodium falciparum (3D7) proliferation (AID 743344; call rule not given here;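 note: scaled between DMSO vehicle wells and 0.29 µM artemisinin as full inhibition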); conditions: P. falciparum 3D7 in erythrocytes, SYBR Green DNA fluorescence, 72 h; at 28.5 µM (top of the series)
Method in brief: as §1

[14] = qHTS profiling of the MIPE4 collection as inhibitors of Plasmodium falciparum (DD2) proliferation (AID 743345; call rule not given here); conditions: P. falciparum Dd2 in erythrocytes, SYBR Green DNA, 72 h; at 28.5 µM (top of the series)
Method in brief: as §1

[15] = qHTS profiling of the MIPE4 collection as inhibitors of Plasmodium falciparum (DD2) proliferation (Rep 2) (AID 743346; call rule not given here); conditions: P. falciparum Dd2 in erythrocytes, SYBR Green DNA, 72 h; at 28.5 µM (top of the series)
Method in brief: as §1

[16] = biological target: Glucocorticoid receptor (Homo sapiens) (UniProt P04150); assay: qHTS assay for small molecule agonists of glucocorticoid receptor signaling (AID 588532; active = well fitted curve in the direction sought with a large enough effect in the signal ratio, with a control signal flat; the % refers to the signal ratio;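 note: 100% = dexamethasone at 0.1 µM and 0% = DMSO only wells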); conditions: HeLa MMTV-bla, beta-lactamase ratio, agonist, 18 h; stronger effect = higher value; percent of dexamethasone control, DMSO zero
Chain of Glucocorticoid receptor (Homo sapiens) (P04150 whole entry, looked up): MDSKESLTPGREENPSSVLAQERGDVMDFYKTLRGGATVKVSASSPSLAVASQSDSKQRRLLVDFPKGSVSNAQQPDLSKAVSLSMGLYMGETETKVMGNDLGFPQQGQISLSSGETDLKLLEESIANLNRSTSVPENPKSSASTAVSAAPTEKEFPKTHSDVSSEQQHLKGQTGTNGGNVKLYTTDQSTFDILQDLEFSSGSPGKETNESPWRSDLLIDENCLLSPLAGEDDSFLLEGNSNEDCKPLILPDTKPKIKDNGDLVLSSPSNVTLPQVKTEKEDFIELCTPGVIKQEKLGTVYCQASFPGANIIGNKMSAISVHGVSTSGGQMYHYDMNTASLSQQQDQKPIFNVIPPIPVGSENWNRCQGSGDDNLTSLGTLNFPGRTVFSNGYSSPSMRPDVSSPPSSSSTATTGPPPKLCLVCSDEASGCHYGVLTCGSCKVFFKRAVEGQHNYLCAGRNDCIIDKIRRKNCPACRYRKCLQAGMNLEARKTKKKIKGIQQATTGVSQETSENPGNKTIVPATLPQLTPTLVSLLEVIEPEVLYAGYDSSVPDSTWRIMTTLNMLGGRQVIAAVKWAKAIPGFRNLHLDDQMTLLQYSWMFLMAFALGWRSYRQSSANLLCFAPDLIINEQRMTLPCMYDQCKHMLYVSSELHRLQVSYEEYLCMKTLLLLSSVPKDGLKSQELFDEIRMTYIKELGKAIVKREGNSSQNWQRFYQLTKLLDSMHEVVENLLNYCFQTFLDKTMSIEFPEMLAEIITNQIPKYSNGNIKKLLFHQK
Method in brief: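 HeLa GRE-bla reporter cells; 18 h compound exposure at 37 C; 2 h CCF4 loading at room temperature; fluorescence at 460 and 530 nm; EC50 by Hill equation.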

[17] = biological target: Peroxisome proliferator-activated receptor delta (Homo sapiens) (UniProt Q03181); assay: qHTS assay for small molecule agonists of peroxisome proliferator-activated receptor delta signaling (AID 588534);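 note: 0% = DMSO basal wells and 100% = positive control agonist at 10 µM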
Chain of Peroxisome proliferator-activated receptor delta (Homo sapiens) (Q03181 whole entry, looked up): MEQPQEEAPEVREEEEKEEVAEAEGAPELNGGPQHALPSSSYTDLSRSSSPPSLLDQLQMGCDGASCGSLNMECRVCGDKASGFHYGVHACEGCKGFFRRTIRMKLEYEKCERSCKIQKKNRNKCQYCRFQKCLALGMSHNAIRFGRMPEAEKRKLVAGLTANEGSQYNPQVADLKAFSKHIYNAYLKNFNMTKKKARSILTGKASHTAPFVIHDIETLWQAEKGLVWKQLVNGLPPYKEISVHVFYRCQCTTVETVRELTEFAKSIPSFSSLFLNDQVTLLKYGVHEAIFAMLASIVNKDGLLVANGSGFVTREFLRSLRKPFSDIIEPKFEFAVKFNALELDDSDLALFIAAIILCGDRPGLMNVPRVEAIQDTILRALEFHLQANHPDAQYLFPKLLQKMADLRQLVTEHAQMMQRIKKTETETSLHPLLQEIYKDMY
Method in brief: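 Titration series tested in agonist mode on beta-lactamase reporter cells; 18 hrs at 37 C after a 5 hr pre-incubation. Readout: CCF4 fluorescence, 2 hrs RT. Hill equation gives EC50 and maximal response.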

[18] = biological target: Vitamin D3 receptor (Homo sapiens) (UniProt P11473); assay: qHTS assay for small molecule agonists of vitamin D receptor signaling (AID 588543);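 note: 0% = DMSO basal and 100% = reference agonist control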
Chain of Vitamin D3 receptor (Homo sapiens) (P11473 whole entry, looked up): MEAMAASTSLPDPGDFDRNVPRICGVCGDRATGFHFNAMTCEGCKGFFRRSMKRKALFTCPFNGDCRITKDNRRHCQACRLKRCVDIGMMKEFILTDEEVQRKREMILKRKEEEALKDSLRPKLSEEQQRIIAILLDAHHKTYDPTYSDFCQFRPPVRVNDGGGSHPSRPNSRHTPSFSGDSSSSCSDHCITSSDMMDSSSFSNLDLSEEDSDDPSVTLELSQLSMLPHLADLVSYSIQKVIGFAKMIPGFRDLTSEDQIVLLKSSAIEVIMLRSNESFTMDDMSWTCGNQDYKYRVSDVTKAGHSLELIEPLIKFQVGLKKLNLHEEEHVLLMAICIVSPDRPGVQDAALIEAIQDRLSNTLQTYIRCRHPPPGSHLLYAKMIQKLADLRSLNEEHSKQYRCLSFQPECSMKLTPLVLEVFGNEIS
Method in brief: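 Agonist-mode beta-lactamase reporter: HEK293T VDR-UAS-bla cells in charcoal-stripped 2% FBS, compound series 16 h 37 C, CCF4 2 h RT. EC50 from Hill fit, scaled against DMSO and 50 nM calcitriol control.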

[19] = qHTS assay for small molecule agonists of retinoid X receptor alpha signaling (AID 588544); conditions: HEK293T RXRa-UAS-bla, beta-lactamase reporter, 18 h; 530 nm emission;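 for activation: 0% = DMSO basal wells and 100% = reference agonist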
[20] = biological target: Retinoic acid receptor RXR-alpha (Homo sapiens) (UniProt P19793); assay: as above
Chain of Retinoic acid receptor RXR-alpha (Homo sapiens) (P19793 whole entry, looked up): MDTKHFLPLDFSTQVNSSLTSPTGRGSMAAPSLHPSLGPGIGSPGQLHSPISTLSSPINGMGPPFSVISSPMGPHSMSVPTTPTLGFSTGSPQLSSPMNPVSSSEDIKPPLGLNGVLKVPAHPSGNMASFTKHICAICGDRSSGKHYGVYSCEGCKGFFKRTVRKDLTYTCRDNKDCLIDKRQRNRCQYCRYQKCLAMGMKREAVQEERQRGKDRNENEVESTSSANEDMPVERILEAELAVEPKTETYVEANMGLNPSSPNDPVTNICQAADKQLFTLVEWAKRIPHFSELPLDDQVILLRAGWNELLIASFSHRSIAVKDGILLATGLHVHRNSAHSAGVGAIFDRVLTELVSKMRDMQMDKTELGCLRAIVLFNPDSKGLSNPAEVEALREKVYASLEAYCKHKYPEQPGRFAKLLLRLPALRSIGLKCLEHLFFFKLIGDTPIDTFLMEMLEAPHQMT

[21] = biological target: Thyroid hormone receptor beta (Homo sapiens) (UniProt P10828); assay: qHTS assay for small molecule agonists of thyroid hormone receptor beta signaling (AID 588545);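 note: 0% = DMSO only and 100% = 10 nM T3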
Chain of Thyroid hormone receptor beta (Homo sapiens) (P10828 whole entry, looked up): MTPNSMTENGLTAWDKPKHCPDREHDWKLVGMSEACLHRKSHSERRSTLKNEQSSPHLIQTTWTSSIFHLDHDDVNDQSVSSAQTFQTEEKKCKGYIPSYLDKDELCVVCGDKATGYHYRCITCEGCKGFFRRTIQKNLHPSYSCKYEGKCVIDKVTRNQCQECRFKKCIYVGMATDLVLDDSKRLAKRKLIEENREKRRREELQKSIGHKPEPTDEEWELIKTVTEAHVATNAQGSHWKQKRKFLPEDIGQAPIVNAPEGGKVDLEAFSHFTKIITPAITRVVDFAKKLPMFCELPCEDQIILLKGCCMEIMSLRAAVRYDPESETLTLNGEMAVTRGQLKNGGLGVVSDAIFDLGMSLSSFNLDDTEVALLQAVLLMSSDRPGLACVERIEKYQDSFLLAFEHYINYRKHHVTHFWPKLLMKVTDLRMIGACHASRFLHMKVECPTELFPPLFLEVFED
Method in brief: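 Stimulation of a TR-driven beta-lactamase reporter was quantified in GripTite HEK 293 cells. Compound series ran for 18 hrs; curves were normalized to T3 and DMSO controls and fitted to yield EC50.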

[22] = biological target: Luciferin 4-monooxygenase (Photinus pyralis) (UniProt P08659); assay: Biochemical firefly luciferase enzyme assay for NPC (AID 624030; active = well fitted curve in the direction sought with a large enough effect; an effect the other way counts as inactive or inconclusive;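 note: purified P. pyralis luciferase at 10 nM with luciferin and ATP substrate; 0% = DMSO and -100% = full luciferase inhibition by PTC124 control; nearly all actives have a fitted effect of over 70% in size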)
Chain of Luciferin 4-monooxygenase (Photinus pyralis) (P08659 whole entry, looked up): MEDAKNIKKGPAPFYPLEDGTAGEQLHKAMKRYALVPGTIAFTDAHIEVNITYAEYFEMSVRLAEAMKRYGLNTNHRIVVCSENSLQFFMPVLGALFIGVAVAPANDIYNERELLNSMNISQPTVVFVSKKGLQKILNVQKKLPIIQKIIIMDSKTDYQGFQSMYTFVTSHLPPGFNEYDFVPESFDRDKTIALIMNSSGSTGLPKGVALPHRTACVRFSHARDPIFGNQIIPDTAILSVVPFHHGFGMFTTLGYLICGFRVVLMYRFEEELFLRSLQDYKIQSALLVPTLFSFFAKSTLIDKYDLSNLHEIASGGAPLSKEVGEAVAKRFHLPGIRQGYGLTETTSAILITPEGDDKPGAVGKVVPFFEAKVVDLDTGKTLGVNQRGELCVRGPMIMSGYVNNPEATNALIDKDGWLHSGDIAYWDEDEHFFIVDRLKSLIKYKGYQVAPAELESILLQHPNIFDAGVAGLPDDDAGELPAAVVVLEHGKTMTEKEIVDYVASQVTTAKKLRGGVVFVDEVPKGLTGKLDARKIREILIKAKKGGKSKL
Method in brief: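 Purified P. pyralis luciferase at 10 nM in 50 mM Tris Acetate (final), luminescence read within 5 minutes of enzyme addition to compounds. Activity normalised to PTC124 versus DMSO; concentration-response curves classed by r2, magnitude and activity.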

[23] = qHTS assay for small molecule agonists of the antioxidant response element (ARE) signaling pathway (AID 651741; active = well fitted activation curve with a large enough effect in the signal ratio; the % refers to the signal ratio; note: potency is the fitted concentration of half-maximal effect; for activation: % of control where 0% means no effect)
Method in brief: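 HepG2 ARE-bla reporter cells, 2,000/well; 5 h settle at 37 C/5% CO2; compound pin transfer (23 nL, DMSO); 16 h at 37 C; LiveBLAzer B/G FRET substrate, 2 h RT; fluorescence intensity read.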

COC1(O[C@H]2CC[C@H]3[C@@H]4CC[C@H]5C[C@@H]6S[C@@H]6C[C@]5(C)[C@H]4CC[C@]23C)CCCC1
inactive: Potency [1] | Potency [2] | Potency [3] | Potency [4] | Potency [5] | Potency [6] | Potency [7] | Potency [8]

C=C/C=C/CC1=C(C)[C@H](OC(=O)[C@H]2[C@H](/C=C(\C)C(=O)OC)C2(C)C)CC1=O
inactive: Potency [1] | Potency [2] | Potency [3] | Potency [4] | Potency [5] | Potency [7] | Potency [8]

CC[C@H]1C2C[C@H]3[C@@H]4N(C)c5ccccc5[C@@]45C[C@H](C2[C@H]5O)N3[C@@H]1O (stereo not given in full)
inactive: Potency [1] | Potency [2] | Potency [3] | Potency [4] | Potency [5] | Potency [7] | Potency [8]

COCC1=C(C(=O)O)N2C(=O)[C@@H](NC(=O)/C(=N\OC)c3csc(N)n3)[C@H]2SC1
inactive: Potency [1] | Potency [2] | Potency [3] | Potency [4]
-16.5%: activity change, negative = inhibition [6]

C=C[C@H]1CN2CC[C@H]1C[C@H]2[C@H](O)c1ccnc2ccccc12
inactive: Potency [1] | Potency [2] | Potency [3] | Potency [4] | Potency [5] | Potency [7] | Potency [8]

CC[C@H]1CN2CCc3cc(OC)c(OC)cc3C2C[C@@H]1CC1NCCc2cc(OC)c(OC)cc21 (stereo not given in full)
inactive: Potency [4]
active: Potency [1] 5.62 µM | Potency [2] 17.8 µM | Potency [3] 5.62 µM | Potency [6] 1.78 µM

OB1OCc2cc(F)ccc21
inactive: Potency [1] | Potency [2] | Potency [3] | Potency [4] | Potency [5]
-25.6%: activity change, negative = inhibition [6]
85.7%: remaining parasite growth % (stronger effect = lower value) [9]
40.3%: remaining proliferation (% of control), lower = more inhibition [11]
91.5%: activity, percent of control [10]

CC(C)=CCC/C(C)=C/C=C/C(C)=C/C=C/C(C)=C/C=C/C=C(C)/C=C/C=C(C)/C=C/C=C(\C)CCC=C(C)C
inactive: Potency [1] | Potency [2] | Potency [3] | Potency [4] | Potency [5] | Potency [12]

CN[C@@H]1[C@H](O)[C@H](O[C@@H]2[C@H](O)[C@@H](O[C@H]3O[C@H]([C@@H](C)NC)CC[C@H]3N)[C@@H](N)C[C@H]2N)OC[C@]1(C)O
196%: parasite growth, % of control (lower = inhibition) [15]
98.7%: parasite growth remaining, % of DMSO control (lower = more inhibition) [14]
81.2%: parasite growth, % of DMSO control [13]
inactive: outcome [1] inactive [at 11.4 µM] | activity change, negative = cytotoxicity [2] -2.83% [at 11.4 µM] | outcome [3] inactive [at 11.4 µM] | activity change, negative = cytotoxicity [4] -14.2% [at 11.4 µM] | activity change, negative = cytotoxicity [5] -14.3% [at 11.3 µM]
-8.26% [at 11.3 µM]: activity change, negative = inhibition [6]

CCCCC/C=C\C/C=C\C/C=C\CCCCC(=O)O
-13.4% [at 114 µM]: activity change, negative = inhibition [6]
inactive: Potency [1] | Potency [2] | Potency [3] | Potency [4] | Potency [5] | activity change, negative = inhibition [12] 5.04% [at 3.26 µM]

CC/C=C\C/C=C\C/C=C\C/C=C\C/C=C\CCCC(=O)O
-29%: activity change, negative = inhibition [6]
inactive: Potency [1] | Potency [2] | Potency [3] | Potency [4] | Potency [5] | Potency [12]

CC1(C)C(C=C(Cl)Cl)C1C(=O)OCc1cccc(Oc2ccccc2)c1 (stereo not given)
inactive: activation [16] 2.68% and -0.215% and 2.06% | outcome [17] | outcome [18] | Potency [20] | outcome [21] | Potency [22] | Potency [23] | Potency [1] | Potency [2] | Potency [3] | Potency [4] | Potency [5]
-7.32% and -8.4%: max response [19]

CC1(C)S[C@@H]2[C@H](NC(=O)COc3ccccc3)C(=O)N2[C@H]1C(=O)O
inactive: outcome [17] | Potency [1] | Potency [2] | Potency [3] | Potency [4] | Potency [5]
-8.38%: activity change, negative = inhibition [6]

OC[C@H]1O[C@@](CO)(O[C@H]2O[C@H](CO)[C@@H](O)[C@H](O)[C@H]2O)[C@@H](O)[C@@H]1O
inactive: outcome [17] | Potency [1] | Potency [2] | Potency [3] | Potency [4] | Potency [5]

CCCCCCCCCCCCCCCCCC(=O)[O][Al]
inactive: activity change, negative = inhibition [1] -36% [at 5.34 µM] | activity change, negative = cytotoxicity [2] -3.61% [at 5.34 µM] | outcome [3] inactive [at 5.34 µM] | activity change, negative = cytotoxicity [4] -0.388% [at 5.34 µM] | outcome [6] inactive [at 5.25 µM]

C/C=C/C=C/C(=O)O
inactive: outcome [17] | Potency [1] | Potency [2] | Potency [3] | Potency [4] | Potency [5] | Potency [6]

OCC1OC(c2ccc(Cl)c(Cc3ccc(OC4CCOC4)cc3)c2)C(O)C(O)C1O (stereo not given)
inactive: Potency [1] | Potency [2] | Potency [3] | Potency [4]
-20.7%: activity change, negative = inhibition [6]

C=CCCCCCCCCC(=O)O[C@H]1CC[C@H]2[C@@H]3CCC4=CC(=O)C=C[C@]4(C)[C@H]3CC[C@]12C
inactive: Potency [1] | Potency [2] | Potency [3] | Potency [4] | Potency [5] | Potency [7] | Potency [8]

COc1ccc(C(=O)N2CCN(c3ccc4c(c3)CCC(=O)N4)CC2)cc1OC
3.69% and -19.3%: activity change, negative = inhibition [6]
inactive: Potency [1] | Potency [2] | Potency [3] | Potency [4]

Cc1cccc(O)c1
inactive: outcome [21] | Potency [1] | Potency [2] | Potency [3] | Potency [4] | Potency [5]
-15.1%: max response [19]
355 µM (active) and inactive: Potency [23]
